The record followed here is paper PMC7819943, “Rice protein-binding microarrays: a tool to detect cis-acting elements near promoter regions in rice”.

In all, about 35,000 sequences were measured (“fluorescence intensity (a.u.)”: median about 10,000, highest 2% from about 52,000 on). The sample as a whole holds a higher share of the highest values than the screen did.

This assay deals with T1, OsWOX13 (Oryza sativa, UniProt Q5QMM3 1-267).
T1 sequence: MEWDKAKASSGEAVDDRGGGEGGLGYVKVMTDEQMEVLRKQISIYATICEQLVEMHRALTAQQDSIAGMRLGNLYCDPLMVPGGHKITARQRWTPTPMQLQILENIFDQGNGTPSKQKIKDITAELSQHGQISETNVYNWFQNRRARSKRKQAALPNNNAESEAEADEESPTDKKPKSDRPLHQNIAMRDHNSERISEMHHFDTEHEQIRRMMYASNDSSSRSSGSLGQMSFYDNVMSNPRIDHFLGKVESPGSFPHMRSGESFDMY
Put plainly: protein-binding microarray (RPBM); PBS, 2% BSA, 51.3 ng/ul salmon testes DNA, 50 uM zinc acetate, 200 nM TF, 25 C, 1 h; high values mean tight binding. As to conditions: protein: recombinant; tags: N-terminal polyhistidine and DsRed monomer fusion (pET32a); label: CyDye5-dUTP incorporated in the synthesized complementary strand; 3' TTTTT single-stranded linker to array surface; dsDNA, one strand shown. In short, it runs like this: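 For the binding signal, per-feature fluorescence intensity was read in arbitrary units on an Axon 4000B scanner. Before scanning, a 2% BSA-blocked custom Agilent array made double-stranded with Cy5-dUTP was washed after 1 h at 25 °C with 200 nM protein and 50 µM zinc acetate. The proteins were Ni–NTA-purified transcription factors with N-terminal polyhistidine and DsRed fusions, expressed in E. coli BL21-CodonPlus.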
“ACCCAGGCTTTGATTGCGATGATAAACCGAGCTCGCAGCACGGAGTCACCTAGTGCAG”: the binding signal is 13800 fluorescence intensity (a.u.).
On to “CTAGTAATTACAAACATTGGAACTGAGTTTTGGTTGGGGTCGGAGTCACCTAGTGCAG”, for which the binding signal is 23800 fluorescence intensity (a.u.).
Consider “TATTGATATGATTTAAATTGTCCTTGGTCTTGGTGTATAACGGAGTCACCTAGTGCAG”, for which the binding signal was 40700 fluorescence intensity (a.u.).
As to “TGTATGTGTGTACTCGTAATTAGTGAGAATTTAAATTCATCGGAGTCACCTAGTGCAG”, the binding signal is 3820 fluorescence intensity (a.u.).
On to “ACACTAAATTAATGTATGCAATGTCCATTGGTAAATAACTCGGAGTCACCTAGTGCAG”, for which the binding signal is 14900 fluorescence intensity (a.u.).
With “TGCTAATGACTGATTAATTAGGCTTAATAAATTTGTCTCGCGGAGTCACCTAGTGCAG”, the binding signal is 64800 fluorescence intensity (a.u.).
Consider “AGAAATATTCAATCAAGCTACTGCGCACATATATCTTTATCGGAGTCACCTAGTGCAG”, for which the binding signal was 9630 fluorescence intensity (a.u.).
To “ACAATGATTGGGTCTTAAGATTTTCTTTAATTATTCGACGCGGAGTCACCTAGTGCAG” belongs 58300 fluorescence intensity (a.u.).
“ATATAACAGTTTATTCACAAATTATTTTCCGTTTGCAAATCGGAGTCACCTAGTGCAG”: the binding signal is 6830 fluorescence intensity (a.u.).
For “TAGAGAGATTGATATTTCATGTGCTCTAGAGATGGTTGAGCGGAGTCACCTAGTGCAG”, the binding signal is 28900 fluorescence intensity (a.u.).
For the sequence “TAGATAGATTTAGTTTTGATAATGGATAGAGATATTGCCCCGGAGTCACCTAGTGCAG”, the binding signal was 11600 fluorescence intensity (a.u.).
“TATAACTAATTATTTAATCGTTAATAAGCTGTTCCGCTAACGGAGTCACCTAGTGCAG”: the binding signal is 25600 fluorescence intensity (a.u.).
Take “ATGATTGATGTCTTTTATTTTCTTTGTACTAAGGAGCTTGCGGAGTCACCTAGTGCAG”: the binding signal is 62700 fluorescence intensity (a.u.).
As for “TGTTAACCAGATTTATTATATTTGAAAATGTCACCTCCAACGGAGTCACCTAGTGCAG”, the binding signal is 8160 fluorescence intensity (a.u.).
Consider “TTCTATGATTGATTGGTCGATAGGAAGACATATAACAGCGCGGAGTCACCTAGTGCAG”, for which the binding signal was 65500 fluorescence intensity (a.u.).
For “TCATAAATTATTTATAATTGCCTTGCTTAATTTACGCCTTCGGAGTCACCTAGTGCAG”, the binding signal was 28900 fluorescence intensity (a.u.).
To “ACAGACATAAATACGATTGATTAAGTAGTAGCCTAGCTAACGGAGTCACCTAGTGCAG” belongs 14600 fluorescence intensity (a.u.); to “GATCAATTAATATGGAATTTAAAAGTTCAATTAATATGGACGGAGTCACCTAGTGCAG”, 8910 fluorescence intensity (a.u.).
For “TTGATCTGATTAATTAACTGATCAGACGGGTCGACGGGACCGGAGTCACCTAGTGCAG”, the binding signal is 55700 fluorescence intensity (a.u.).
Consider “TGGAATGATGTTGGGATTGATGGATGGATGTATGTTTTGTCGGAGTCACCTAGTGCAG”, for which the binding signal is 15300 fluorescence intensity (a.u.).
Regarding “TTGTGATTTGTTAGAATTGTATTTTACAATGTGTAGTATGCGGAGTCACCTAGTGCAG”, the binding signal was 39800 fluorescence intensity (a.u.).
Then “TCTGATGAACACATTGAGAAAGCAGATGAAGTTGCAGTGTCGGAGTCACCTAGTGCAG”, with 5120 fluorescence intensity (a.u.); and “TGGGTGATTGATTAGTACTACTGCTGCATCTGCACTGCATCGGAGTCACCTAGTGCAG”, with 38400 fluorescence intensity (a.u.).
For the sequence “TTTAGGATTGAAGTAAACTGTAAACTATATGTCTGACCGCCGGAGTCACCTAGTGCAG”, the binding signal was 16600 fluorescence intensity (a.u.).
As to “TACTTTGATTTGCACACAATCAAATGTACAGTAGTACATGCGGAGTCACCTAGTGCAG”, the binding signal was 28500 fluorescence intensity (a.u.).
Consider “AAATAAATTTGAACTAAAATGAAAATTTGAAGGTATAGCACGGAGTCACCTAGTGCAG”, for which the binding signal is 12600 fluorescence intensity (a.u.).
With “TTTCGTGATAATTTTGTGTGCAATCACAACAATTTGAAATCGGAGTCACCTAGTGCAG”, the binding signal is 6180 fluorescence intensity (a.u.).
On to “TGGATCCTGATTGGATCCTGATTGGCGTTGCGGCCGTGTCCGGAGTCACCTAGTGCAG”, for which the binding signal was 65000 fluorescence intensity (a.u.).
With “TATATTTATTATTTGCAGTTAATTATGTTACAAATAATAACGGAGTCACCTAGTGCAG”, the binding signal was 4460 fluorescence intensity (a.u.).
As for “GTGTTGTGATTCAATTAATTTGGCAGACACCAATTTGCTGCGGAGTCACCTAGTGCAG”, the binding signal was 23200 fluorescence intensity (a.u.).
Take “ATTGATCAATCGATCAATCCCTCCTTCCCCATCCAATCCTCGGAGTCACCTAGTGCAG”: the binding signal was 4160 fluorescence intensity (a.u.).
With “GATGTGATTGGATTAATTTTCAAAAGTACTTTTATATGATCGGAGTCACCTAGTGCAG”, the binding signal is 56300 fluorescence intensity (a.u.).
Regarding “CAGAATTTACAAAATGGATTGACCAAAAGCCTAATTAATTCGGAGTCACCTAGTGCAG”, the binding signal is 7770 fluorescence intensity (a.u.).
For the sequence “AATTGACAAAGATGAAACACATGTGGACTGGACTACTCGACGGAGTCACCTAGTGCAG”, the binding signal was 3660 fluorescence intensity (a.u.).
Consider “TTTTACATGATTGGATGACAAAGCCTATTTCGTTTTGTTGCGGAGTCACCTAGTGCAG”, for which the binding signal was 53100 fluorescence intensity (a.u.).
“TCTAATTATTTGATATTAGTTATTTTCCTTAACATTCGTGCGGAGTCACCTAGTGCAG”: the binding signal was 49900 fluorescence intensity (a.u.).
To “TAATATTTAATTTCTATCAACATCTGACTACTTAATATTGCGGAGTCACCTAGTGCAG” belongs 7790 fluorescence intensity (a.u.); to “TTGTAAAATTATATTTATTTAAGATGAAGGGAGTACTATCCGGAGTCACCTAGTGCAG”, 4920 fluorescence intensity (a.u.); to “TGATGATTTAACTGTGTTGCATGAATTCATTCCTATTTGACGGAGTCACCTAGTGCAG”, 29500 fluorescence intensity (a.u.).
On to “TTTAATAATTTGTTTATAAAAGAAACTAAAGGGCACTGCTCGGAGTCACCTAGTGCAG”, for which the binding signal is 12200 fluorescence intensity (a.u.).
Consider “GAAGTTATTAACAAATTAGATACATCTCTTGTTTAGATTACGGAGTCACCTAGTGCAG”, for which the binding signal was 4700 fluorescence intensity (a.u.).
“TCTTTACTTAATTAATTTGATGCATGTATGCCAGGATTTGCGGAGTCACCTAGTGCAG”: the binding signal was 35800 fluorescence intensity (a.u.).
Turning to “ATATAATTGATAATAAATCAGGGCATGACATGTCACATATCGGAGTCACCTAGTGCAG”, the binding signal is 56400 fluorescence intensity (a.u.).
Consider “AGTCAATCAGTCAATCTGGACCGTCCACGGCAGAAGAAGTCGGAGTCACCTAGTGCAG”, for which the binding signal was 30700 fluorescence intensity (a.u.).
Regarding “TTATGTAATTATTATTTATTTTATTGTGACTTAATTTATCCGGAGTCACCTAGTGCAG”, the binding signal is 15500 fluorescence intensity (a.u.).
To “TCTAATTACTTATTAATTAATTGATTTAATTAAATTAATCCGGAGTCACCTAGTGCAG” belongs 40400 fluorescence intensity (a.u.).
